HTT ATP protect = protects HTT-Q103 PC12 cells, measured by ATP | PC12 HTT-Q103 induced, cytoprotection, ATP luminescence, 40 h | Potency, µM (titrated, usually from 56.4 µM), actives largely listed as activators | 230,000 tested, 0.14% active | AID 1471; active means well fitted curve in the direction sought with a large enough effect; inconclusive means small, poorly fitted or top-dose-only effect, or another doubt; inactive means no such curve, though single readings can be large; an effect the other way counts as inactive or inconclusive; further: nearly all actives have a fitted effect of over 45% in size
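ATP quantification (ATPlite) reports survival of PC12 cells in which tebufenozide, 100 nM final, switches on Htt exon 1 with 103 glutamines linked to GFP; compounds are titrated.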
ALDH1A1 inh = blocks purified human ALDH1A1 activity. Purified ALDH1A1, NADH fluorescence, propionaldehyde substrate. 220,000 tested, 7.3% active. Potency, µM (highest dose often 75.3 µM), hits mostly inhibitors
LMNA splice mod = changes lamin A minigene splicing in HeLa cells; AID 1487; Potency, µM (titrated, usually from 46.1 µM), usual class: inhibitors; HeLa LMNA splicing GFP/RFP minigene ratio, 48 h; 200,000 tested, 0.01% active; active means well fitted inhibition curve with a large enough effect in the signal ratio, with a control signal flat, not every such curve was filed as active; inconclusive means small, poorly fitted or top-dose-only effect, or effect the other way, or a change in a side signal; the % refers to the signal ratio
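S3 HeLa cells stably expressing lamin A-EGFP splicing minigene plus DsRed2, 600 cells/well, 48 h compound exposure at 37C. Laser-scanning cytometry; analysed as GFP (500-530 nm)/RFP (575-640 nm) total intensity ratio; 0.5% DMSO vehicle.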
HPGD block = HPGD (human) dehydrogenase inhibition. P15428. purified HPGD, NADH fluorescence kinetic, PGE2 substrate. Potency, µM, most hits filed as inhibitors. 150,000 tested, 4.3% active
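20 nM HPGD preincubated 15 min at room temperature with compound in 50 mM Tris-HCl pH 8, 0.01% Tween 20. Started with 1 mM NAD+ and 30 uM prostaglandin E2; NADH fluorescence (360/450 nm) read 5 times over 30-s intervals, last minus first.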
HTT aggregate = inhibitors of mutant huntingtin aggregate formation in PC12 cells. PC12 HttQ103-GFP aggregates, Acumen cytometry, 40 h. Potency, µM (titrated, usually from 46.1 µM), most hits filed as inhibitors. 220,000 tested, 1.1% active; active means well fitted curve in the direction sought with a large enough effect; inconclusive means small, poorly fitted or top-dose-only effect, or another doubt; inactive means no such curve, though single readings can be large; an effect the other way counts as inactive or inconclusive; further: nearly all actives have a fitted effect of over 60% in size
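Huntingtin Q103 exon 1–GFP aggregates in induced PC12 cells (100 nM tebufenozide) were quantified by cytometry from lysates, with compounds dosed in titration.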
JMJD2E inh = blocks human JMJD2E demethylase activity; JMJD2E catalytic domain, FDH-coupled NADH fluorescence (FDH is formaldehyde dehydrogenase); Potency, µM (doses to about 57.1 µM), most hits filed as inhibitors; 230,000 tested, 1.6% active; AID 2147; further: nearly all actives have a fitted effect of over 50% in size
Target sequence (B2RXH2 1-337 limits assumed): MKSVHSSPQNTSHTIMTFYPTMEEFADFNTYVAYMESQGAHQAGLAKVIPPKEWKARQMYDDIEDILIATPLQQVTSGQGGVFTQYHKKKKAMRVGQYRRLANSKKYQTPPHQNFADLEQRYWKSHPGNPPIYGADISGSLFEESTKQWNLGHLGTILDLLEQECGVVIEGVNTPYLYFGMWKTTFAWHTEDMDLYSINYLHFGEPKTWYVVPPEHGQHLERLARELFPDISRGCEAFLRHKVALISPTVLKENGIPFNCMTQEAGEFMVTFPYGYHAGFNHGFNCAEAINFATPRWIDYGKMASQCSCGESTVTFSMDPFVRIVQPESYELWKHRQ
Large screens that a line does not name were inactive. Rows were chosen to be rich in hits. Some 9.2% of all compounds tested hit in one or more screens of this group. Unless noted, the call rests on the fitted dose curve; in most records, active means well fitted inhibition curve with a large enough effect (not every such curve was filed as active); inconclusive means small, poorly fitted or top-dose-only effect, or another doubt; inactive means no such curve, though single readings can be large or run the other way.

CC(C)(C)n1nnnc1C(c1cccs1)N(Cc1ccc(Cl)cc1)CC1CCCO1 (stereo unspecified)	ALDH1A1 inh inconclusive, LMNA splice mod inconclusive, HTT aggregate 14µM
COC(=O)c1cc(C(=O)Nc2ccc(S(=O)(=O)NC(C)(C)C)cc2)cc([N+](=O)[O-])c1	ALDH1A1 inh 14µM, HPGD block 18µM
O=C(O)/C=C\C(=O)Nc1ccccc1F	ALDH1A1 inh 35µM
CC1(C)Cc2c(sc3[nH]c(=S)n(Cc4ccco4)c(=O)c23)CO1	ALDH1A1 inh 5µM, LMNA splice mod inconclusive, HPGD block 22µM, HTT aggregate inconclusive, JMJD2E inh inconclusive
Cc1ccc(Cn2c(CNC(=O)c3ccccc3Br)nc3cccnc32)cc1	none (no result: HTT ATP protect, ALDH1A1 inh, HPGD block, HTT aggregate, JMJD2E inh)
COc1ccc(NC2=CC(c3ccc(OC)c(OC)c3)N(c3ccc(OC)cc3)C2=O)cc1 (stereo unspecified)	ALDH1A1 inh 14.1µM, LMNA splice mod inconclusive, HPGD block inconclusive (no result: HTT ATP protect)
c1cnc2c(c1)ccc1cccnc12	LMNA splice mod inconclusive, HTT aggregate 7.94µM, JMJD2E inh 25.1µM
CC(C)c1onc(C(=O)N2CCCCC2C)c1[N+](=O)[O-] (stereo unspecified)	HPGD block inconclusive
CCOC(CNC(=O)c1ccc(N2CCc3ccccc32)c([N+](=O)[O-])c1)OCC	ALDH1A1 inh 10µM, LMNA splice mod inconclusive
CCN(CC)S(=O)(=O)c1ccc(OCC(=O)NC2CCS(=O)(=O)C2)c([N+](=O)[O-])c1 (stereo unspecified)	ALDH1A1 inh 14µM (no result: HPGD block)
N#C/C(C(=O)N1CCOCC1)=c1/s/c(=C\c2ccccn2)c(=O)n1-c1ccccc1	none (no result: HPGD block)
CCCCC(=O)NC(=S)NNC(=O)CC#N	ALDH1A1 inh 22.4µM
CCN(CC)CCC[C@H](C)Nc1ccnc2cc(Cl)ccc12	none
CC(NC(=O)Cn1c(-c2cccs2)cc2cc(F)ccc21)c1ccccc1 (stereo unspecified)	none (no result: HTT ATP protect, ALDH1A1 inh, HPGD block, HTT aggregate, JMJD2E inh)
CCN(CC)c1ccc(C(=O)N2CCC(c3ccncc3)CC2)cc1	none (no result: HTT ATP protect, ALDH1A1 inh, HPGD block, HTT aggregate, JMJD2E inh)
COc1ccc2c(c1)CCC(C)N2C(=O)C(=O)c1c[nH]c2ccccc12 (stereo unspecified)	none (no result: ALDH1A1 inh, LMNA splice mod, HPGD block)
COc1ccc(C)cc1N(CC(=O)Nc1cccnc1)S(=O)(=O)c1ccc(C)cc1	none (no result: HPGD block)
COC(=O)N1CCC2(CC1)CN(C(=O)Nc1cccc(F)c1)C2	none (no result: LMNA splice mod, HTT aggregate, JMJD2E inh)
Cc1ccc(OCC(=O)NC2CC(C)(C)NC(C)(C)C2)c(C)c1	HTT ATP protect inconclusive, HTT aggregate inconclusive (no result: LMNA splice mod, HPGD block)
Cc1cc(C)c2c(=O)n(CC(=O)Nc3ccc(Cl)cc3)sc2n1	JMJD2E inh 28µM (no result: ALDH1A1 inh, LMNA splice mod, HPGD block)
O=C(Nc1ccc(SC(F)(F)F)cc1)c1ccccn1	LMNA splice mod inconclusive (no result: HPGD block)
CC1CCCC(C)N1/N=C/C=C/c1ccccc1[N+](=O)[O-] (stereo unspecified)	ALDH1A1 inh 3.5µM (no result: HPGD block)
COC(=O)C1=C(C)C(c2ccc(OC)cc2)NC(=O)N1 (stereo unspecified)	none (no result: LMNA splice mod, HPGD block)
O=C(O)C1CCCCC1C(=O)Nc1ccccc1Cl (stereo unspecified)	none
COc1ccc(CC(=O)Nc2ncc([N+](=O)[O-])s2)cc1OC	ALDH1A1 inh 20µM, LMNA splice mod inconclusive (no result: HPGD block)
S=c1[nH]nc(-c2ccc(Cl)cc2)n1Cc1ccccc1	ALDH1A1 inh 11µM, HPGD block inconclusive
Cc1ccc(C2C(C#N)=C(N)Oc3n[nH]c(-c4cccs4)c32)cc1 (stereo unspecified)	JMJD2E inh 7.08µM
Cc1cccc2cccnc12	none (no result: LMNA splice mod, HTT aggregate, JMJD2E inh)
CC(C)CCn1c(COc2ccccc2)n[nH]c1=S	none (no result: HPGD block)
O=c1cc(O)c2c(=O)n(Cc3ccccc3)c3ccccc3c2o1	ALDH1A1 inh inconclusive (no result: LMNA splice mod, HPGD block)
S=c1[nH]c2ccc(Cl)cc2s1	ALDH1A1 inh 1.3µM, JMJD2E inh 7.9µM (no result: HPGD block)
CN(c1nc2c(c(=O)n(C)c(=O)n2C)n1CC(=O)c1ccccc1)C1CCCCC1	ALDH1A1 inh 28µM
COc1cc(SC)ccc1C(=O)NCc1ccccc1	ALDH1A1 inh inconclusive, HPGD block 25µM
CC(=O)c1cc(CC=C(C)C)c(O)cc1O	HPGD block 13µM, HTT aggregate inconclusive
CCCCC(=O)NNC(=S)NC(=O)CCC	none
